# From PubChem BioAssay
# This is one part of a sample in which hits are shown more often than they occur.
# nsP2pro inh: Primary qHTS for inhibitors of NSP2Pro chikungunya virus (CHIKV); Potency, µM (highest dose often 24.9 µM), hits mostly inhibitors; Polyprotein P1234 (Chikungunya virus (strain S27-African prototype)), Q8JUX6; AID 1964107, 2024; 1.1% of 31,000 active; FRET peptide cleavage, nsP2pro, fluorescence 1 h; further: nearly all actives have a fitted effect of over 60% in size
#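 Enzyme 150 nM, substrate 2.5 uM (both final); Tris-HCl 10 mM pH 8.0 + 0.01% Tween 20; cpd up to 25 uM, 7 pts; 15 min preinc., 1 h RT; fluorescence ex 525/em 598.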
# CHIKV nsP2 cell: Secondary cell base assay for inhibitors of NSP2Pro Chikungunya virus (CHIKV) | shares compounds with nsP2pro inh | cell-based CHIKV nsP2 protease reporter assay | Potency, µM (titrated, usually from 51.1 µM), usual class: inhibitors | 10% of 450 active; further: nearly all actives have a fitted effect of over 70% in size
# NSP2 full ctr: Selectivity profile for inhibitors of NSP2Pro chikungunya virus (CHIKV): Full length NSP2 enzyme counterscreen (CHIKV-NSP2); shares compounds with nsP2pro inh; Full-length CHIKV NSP2 protease enzymatic counterscreen; Potency, µM (highest dose often 50.7 µM), usual class: inhibitors; 39% of 410 active; AID 1964101, 2024; further: nearly all actives have a fitted effect of over 65% in size
# Furin counterscr: Selectivity profile for inhibitors of NSP2Pro chikungunya virus (CHIKV): Human furin counterscreen; shares compounds with nsP2pro inh; Recombinant human furin enzymatic counterscreen, fluorogenic substrate; Potency, µM (doses to about 50.6 µM), most hits filed as inhibitors; 6% of 410 active
# NS23 peptide cs: Selectivity profile for inhibitors of NSP2Pro chikungunya virus (CHIKV): Endogenous NS2/3 peptide Counterscreen; shares compounds with nsP2pro inh; Purified CHIKV nsP2 protease, endogenous NS2/3 peptide cleavage; Potency, µM (titrated, usually from 51 µM), hits mostly inhibitors; 34% of 410 active; further: nearly all actives have a fitted effect of over 55% in size
# Papain counter: Selectivity profile for inhibitors of NSP2Pro chikungunya virus (CHIKV): Papain Counterscreen; shares compounds with nsP2pro inh; purified papain protease activity, enzymatic inhibition; Potency, µM (titrated, usually from 51 µM), usual class: inhibitors; 5% of 410 active; AID 1964104, 2024
# nsP2pro confirm: Confirmatory qHTS for inhibitors of NSP2Pro chikungunya virus (CHIKV); shares compounds with nsP2pro inh; CHIKV nsP2 protease enzymatic activity, qHTS; Potency, µM (highest dose often 25.5 µM), most hits filed as inhibitors; 43% of 410 active; further: nearly all actives have a fitted effect of over 75% in size
# HCV NS3 4A cs: Selectivity profile for inhibitors of NSP2Pro chikungunya virus (CHIKV): NS34A-HCV Counterscreen; shares compounds with nsP2pro inh; 20% of 410 active; HCV NS3/4A protease biochemical counterscreen; Potency, µM (top dose mostly 50.9 µM), hits mostly inhibitors; further: nearly all actives have a fitted effect of over 55% in size
# A number is an active result; 0 = inactive; ? = inconclusive. The call rests on the fitted dose curve.
SMILES,nsP2pro inh,others
CCc1nc2c(NS(=O)(=O)c3cccnc3)cccn2n1,0,
Cc1ccc(C2=NN(CC(=O)NCCc3ccccc3)C(=O)C2)cc1,0,
CCC[C@H](N[C@@H](C)C(=O)N1[C@H](C(=O)O)C[C@@H]2CCCC[C@@H]21)C(=O)O,0,
CC(C)CC(=O)N1CC(=O)Nc2ccc(F)cc2C1c1ccccc1 (centres undefined),0,
Cc1ncc(CO)c(C=O)c1O,0,
CC(C)CC(=O)N1[C@@H](c2ccco2)[C@@H](CO)C[C@]12CCCCN(CCO)C2=O,?,CHIKV nsP2 cell=0
CC1CC(=O)[C@]2(O)C(C(=O)OCCc3ccc(O)c(O)c3)=CO[C@@H](O[C@@H]3O[C@H](CO)[C@@H](O)[C@H](O)[C@H]3O)[C@H]12 (some centres undefined),3.83µM,CHIKV nsP2 cell=0;NSP2 full ctr=0;Furin counterscr=0;NS23 peptide cs=0;Papain counter=0;nsP2pro confirm=?;HCV NS3 4A cs=4µM
Cc1ccc(-n2c(C)cc(-c3nnc4n3CCCCC4)c2C)cc1,?,CHIKV nsP2 cell=21µM;NSP2 full ctr=?;Furin counterscr=0;NS23 peptide cs=?;Papain counter=0;nsP2pro confirm=?;HCV NS3 4A cs=?
CCCN1C(=O)C(Cc2nc3ccccc3c(=O)n2CC)c2ccccc21 (centres undefined),0,
COc1ncc(Nc2ncc([C@@H](C)N3CCN(S(C)(=O)=O)CC3)cc2-c2nc(C)nc(N)n2)cc1F,?,CHIKV nsP2 cell=0;NSP2 full ctr=0;Furin counterscr=0;NS23 peptide cs=0;Papain counter=?;nsP2pro confirm=0;HCV NS3 4A cs=0
O=C(NC1CCCCC1)N1Cc2[nH]cnc2C[C@H]1c1nc(-c2ccccc2)no1,0,
CCOC(=O)C1CCCN(S(=O)(=O)c2ccc(F)c(C(=O)Nc3ccc(F)c(F)c3)c2)C1 (centres undefined),0,
COC(=O)C1(O)C(OC(C)=O)CCC2C3(CC(c4ccoc4)OC3=O)C(C)=CCC21C(=O)OC (centres undefined),1.9µM,CHIKV nsP2 cell=0;NSP2 full ctr=0;Furin counterscr=0;NS23 peptide cs=0;Papain counter=0;nsP2pro confirm=0;HCV NS3 4A cs=0
O=C(Cn1nc2n(c1=O)CCCC2)N1CCN(c2ccccc2)CC1,0,
O=C(O)c1c(-c2ccccc2)oc2ccc(OCc3c(F)cccc3Cl)cc12,0,
CC(C)CC(=O)N1[C@@H](c2ccco2)[C@@H](C(=O)O)C[C@]12CCCCNC2=O,?,CHIKV nsP2 cell=0
CS(=O)(=O)c1ncc(N(Cc2ccccc2)Cc2ccco2)c(C(=O)Nc2cccc(C(F)(F)F)c2)n1,0,
NC(=S)NS(=O)(=O)c1ccc(N)cc1,0,
OCCN1C[C@H](O)[C@@H](O)[C@H](O)[C@H]1CO,0,
CCN(CC)c1ccc2cc(-c3nc4sc5c(c4c(=O)[nH]3)CCC(C(C)(C)C)C5)c(=O)oc2c1 (centres undefined),0,
CCOC(=O)c1ccc(OCCN2C[C@H](O)[C@@H](O)[C@H](O)[C@H]2CO)cc1,?,CHIKV nsP2 cell=0;NSP2 full ctr=?;Furin counterscr=14.2µM;NS23 peptide cs=0;Papain counter=0;nsP2pro confirm=?;HCV NS3 4A cs=0
O=C(O)CSc1cc(NS(=O)(=O)c2ccc(Br)cc2)c2ccccc2c1O,1µM,CHIKV nsP2 cell=?;NSP2 full ctr=4.1µM;Furin counterscr=0;NS23 peptide cs=1.8µM;Papain counter=18µM;nsP2pro confirm=0.8µM;HCV NS3 4A cs=?
CC(C)(C)OC(=O)N1CCN(c2ccc(NCc3ncc(-c4ccc(C#N)cc4)o3)cc2)CC1,0,
CCCCCCCCCCCCCC(=O)O,0,
CC1(C)CC2CC(C)(CN2S(=O)(=O)c2ccc(C(=O)Nc3ccc(Cl)cc3)cc2)C1 (centres undefined),0,
SMILES,nsP2pro inh,others
CCCCCCCC/C=C/CCCCCCCC(=O)O,0,
O=C(NCC1CCCCN1)c1cc(OCC(F)(F)F)ccc1OCC(F)(F)F (centres undefined),0,
COc1ccc(-c2nc3ccc(OC)cc3s2)cc1,0,
C[C@@H]1O[C@@H](O[C@H]2[C@@H]3C=CO[C@@H](O[C@@H]4O[C@H](CO)[C@@H](O)[C@H](O)[C@H]4O)[C@@H]3[C@@]3(CO)O[C@@H]23)[C@H](OC(=O)/C=C/c2ccccc2)[C@H](O)[C@H]1O,0,
CN1CCCN=C1COC(=O)C(O)(c1ccccc1)C1CCCCC1 (centres undefined),0,
C=C1CC23CC1CCC2C12OC(=O)C(C)(C(O)CC1O)C2C3C(=O)O (centres undefined),?,CHIKV nsP2 cell=0;NSP2 full ctr=0;Furin counterscr=0;NS23 peptide cs=0;Papain counter=0;nsP2pro confirm=0;HCV NS3 4A cs=0
C/C=C(\C)C(=O)O[C@H]1CC2C(=C1C)[C@H]1OC(=O)[C@](C)(O)[C@]1(O)[C@H](OC(=O)CCC)C[C@@]2(C)OC(C)=O (some centres undefined),0,
c1ccc(CN(Cc2ccccc2)Cc2nnc(-c3cc4ccccc4[nH]3)s2)cc1,8.9µM,CHIKV nsP2 cell=0;NSP2 full ctr=0;Furin counterscr=0;NS23 peptide cs=0;Papain counter=0;nsP2pro confirm=0;HCV NS3 4A cs=0
CCn1cnc2c(NCc3cccnc3)nc(C#N)nc21,0,
CCCCc1nc2cc(/C=C/C(=O)NO)ccc2n1CCN(CC)CC,0,
Cc1ccc(Cl)c2sc(NC(=O)c3ccc(S(=O)(=O)N4CCCC4)cc3)nc12,0,
COc1cc2ncc(-c3ccccc3)nc2cc1OC,0,
CNC(=O)[C@@H](NC(=O)[C@H](CCCc1ccccc1)[C@H](C)N(O)C=O)C(C)(C)C,0,
O=C(C[C@H]1NC(=O)c2ccccc2NC1=O)Nc1nc(-c2ccncc2)cs1,0,
Oc1ccc(NCc2ccccc2OCc2ccccc2)cc1,3.01µM,CHIKV nsP2 cell=11.6µM;NSP2 full ctr=?;Furin counterscr=0;NS23 peptide cs=18.3µM;Papain counter=0;nsP2pro confirm=?;HCV NS3 4A cs=20.6µM
O=C1[C@H]2CN(Cc3ccncc3)C[C@H]2C(=O)N1Cc1ccc2c(c1)OCO2,0,
C=C1C(=O)OC2C1C(O)CC1(C)C(O)CCC(C=O)C21 (centres undefined),?,CHIKV nsP2 cell=0;NSP2 full ctr=0;Furin counterscr=0;NS23 peptide cs=0;Papain counter=0;nsP2pro confirm=0;HCV NS3 4A cs=0
N#Cc1ccc(-c2ccc(CNc3ccc(C4CCNCC4)cc3)o2)cc1,0,
CC(=O)Oc1cc2c(s1)CCN(C(C(=O)C1CC1)c1ccccc1F)C2 (centres undefined),?,CHIKV nsP2 cell=0;NSP2 full ctr=?;Furin counterscr=0;NS23 peptide cs=?;Papain counter=?;nsP2pro confirm=?;HCV NS3 4A cs=0
